Active and inactive are the calls of the source. How the calls were made is not given here.
Tested on: BCL3
Test: STAT3 activators, late-stage profile, late-stage follow-up, cell-based, STAT1 reporter, BCL3 qPCR, cytotoxicity (AID 2049)
Conditions: human cell reporter, STAT3/STAT1 activation; BCL3 mRNA qPCR, at 10 µM, stronger effect = higher value

CCCc1cc(C(=O)Nc2cc(OC)c(Cl)cc2OC)no1 was tested, and the fold change was 1.3 and the outcome was “active”.
In the case of COc1cc(NC(=O)c2cc(C3CC3)on2)c(OC)cc1Cl, the fold change is reported as 2.07 and the outcome is reported as “active; probe”.
COc1cc(NC(=O)c2cc(C(C)C)on2)c(OC)cc1Cl was tested, and the fold change was 0.42 and the outcome was “inactive; active”.
